Experimental findings from PubChem BioAssay AID1566 (Sanford-Burnham Center for Chemical Genomics, 2009) are described below.

SMILES strings stand for the structures. Among all 290,000 compounds or so, about 1,800 (0.62%) were called active. Rule as the data show it: active = inhibition above about 50%; inactive = the rest. The sample as a whole holds a higher share of actives than the screen did.

This test is described as follows: inhibition of NOD2-driven NF-kB reporter – cell-based, luminescence, uHTS, HEK293 (AID 1566). The following applies: HEK293 NOD2/NF-kB luciferase reporter, at 4 µM, hits give high values.
What is called inhibition is the relative decrease from the control value, in per cent. As to `Cc1ccc(C(=O)N/C(=C\c2ccc(-c3ccccc3[N+](=O)[O-])o2)C(=O)NCCCN2CCOCC2)cc1`, the inhibition was 38.2% (inactive). Then `c1cncc(CNc2ncnc3sccc23)c1`, with 21.1% (inactive); and `COc1ccc(Cn2c(=O)[nH]c3cc(C(=O)N4CCN(c5ccccn5)CC4)ccc3c2=O)cc1`, with 3% (inactive); and `Cc1cc(C)c2c(N)c(C(=O)Nc3nccs3)sc2n1`, with -123% (inactive). The value for `O=C(O)c1ccc(NCc2ccc3c(c2)OCO3)cc1` was 6.2% (inactive); that for `Cc1cc(-c2ccc([N+](=O)[O-])cc2)nc2ccccc12` was -13.5% (inactive); that for `C=CCSc1nc2sc(C)c(C)c2c(=O)[nH]1` was 7.9% (inactive).

Consider `Cc1ccccc1S(=O)(=O)Oc1cccc2c(O)cccc12`, for which the inhibition was 1.5% (inactive).

Turning to `COc1ccc(OC(=O)Nc2ccccc2)cc1`, the inhibition is -3.6% (inactive).

Turning to `Cc1nnc(NC(=O)c2c(-c3ccccc3)noc2C)s1`, the inhibition is 4.4% (inactive). The value for `CC(C)(C)C(=O)Nc1ccc(-c2cnco2)cc1` was 2.7% (inactive). Then `O=C(Oc1ccccc1C(=O)Nc1ccccc1)c1ccc(Br)c([N+](=O)[O-])c1`, with -12.7% (inactive); and `Cc1ccc(CCNC(=O)C23C[C@H]4C[C@@H](C2)CC(n2nnc(C)n2)(C4)C3)cc1`, with 8.2% (inactive); and `CCS(=O)(=O)C1=NN2C(=N)/C(=C\c3ccc(OS(=O)(=O)c4ccccc4)c(OC)c3)C(=O)N=C2S1`, with 12.5% (inactive).

Consider `COc1ccc(-c2cc(-c3ccc(Cl)cc3)c(C#N)c(SCC(=O)O)n2)cc1`, for which the inhibition is 62.5% (active). The value for `CCN(CC)S(=O)(=O)c1ccc(/C(O)=C2/C(=O)C(=O)N(CCOC)C2c2ccccc2)cc1` (stereo not given) was 8.8% (inactive); that for `O=C(NCCc1ccc(F)cc1)Nc1ccccc1` was -13.6% (inactive); that for `CCOc1ccc(-c2[nH]ncc2-c2ccc(Cl)cc2)c(O)c1` was 17.2% (inactive). The value for `CCOC(=O)c1c(C)[nH]c(C)c1C(=O)CSc1nc2ccccc2c(=O)n1-c1ccc(C)cc1` was -12.1% (inactive); that for `CCCCCC(=O)N/N=C/c1ccc([N+](=O)[O-])o1` was 28.5% (inactive); that for `Nn1cnnc1SCC(=O)Nc1ccc(C2CCCCC2)cc1` was -14.6% (inactive). As for `O=C(O)CSc1ncnc2sc(-c3ccccc3)cc12`, the inhibition was 15.1% (inactive). The value for `CCc1oc2ccccc2c1C(=O)CCN1CCCCC1` was 3.9% (inactive). In the case of `CCC1c2ccc(C)n2CCN1C(=O)Nc1cc(Cl)ccc1OC` (stereo not given), the inhibition was 13.8% (inactive).

Regarding `CCc1c(C)nc2c(Br)cccc2c1SCCC#N`, the inhibition was 10.1% (inactive). The value for `O=C(NC(O)C(=O)c1ccccc1)c1cccs1` (stereo not given) was 10% (inactive). Then `O=C(COc1ccc(Cl)cc1Cl)Nc1ccc(Cl)cn1`, with -209% (inactive).
